# Screens (PubChem)
# GLS inhibitor = inhibitors of human glutaminase (GLS). O94925. GLS enzymatic activity, qHTS titration. Potency, µM (highest dose often 45.5 µM), for inactives: at the highest dose activity change, negative = inhibition, usual class: inhibitors. 410,000 tested, 0.21% active. AID 624170; further: on the % scale 0 is the no-effect control and ±100 the full control effect
#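 Read-out is an Amplex red fluorescence increase coupled through glutamate oxidase and HRP, measured before and after 30 min room-temperature incubation. hKGA is in 45 mM KH2PO4 (pH 8.2) with 0.02% Tween-20; glutamine added as 1mM solution.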
# KAT2A inh = inhibitors of human GCN5L2 histone acetyltransferase; AID 504327; 390,000 tested, 0.21% active; GCN5L2 HAT assay, ThioGlo1 CoA-SH fluorescence; Potency, µM (top dose mostly 58.9 µM), for the others: at the highest dose activity change, negative = inhibition, hits mostly inhibitors; Q92830; further: on the % scale 0 is the no-effect control and ±100 the full control effect
#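 Titration-based screen in which CoA formation is detected via maleimide probe ThioGlo1 (50uM) turning fluorescent on thiol reaction; substrates H3(1-25) 75uM and acetyl-CoA 70uM, GCN5L2 20nM, 20 min incubation at room temperature.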
# VDR inh = inhibitors of human vitamin D receptor; P11473; VDR-SRC2-3 peptide fluorescence polarization, 2 h; Potency, µM, for the others: max response, negative = inhibition, usual class: inhibitors; 400,000 tested, 0.93% active; AID 504847; further: on the % scale 0 is the no-effect control and ±100 the full control effect
# Target sequence (P11473 whole entry, looked up): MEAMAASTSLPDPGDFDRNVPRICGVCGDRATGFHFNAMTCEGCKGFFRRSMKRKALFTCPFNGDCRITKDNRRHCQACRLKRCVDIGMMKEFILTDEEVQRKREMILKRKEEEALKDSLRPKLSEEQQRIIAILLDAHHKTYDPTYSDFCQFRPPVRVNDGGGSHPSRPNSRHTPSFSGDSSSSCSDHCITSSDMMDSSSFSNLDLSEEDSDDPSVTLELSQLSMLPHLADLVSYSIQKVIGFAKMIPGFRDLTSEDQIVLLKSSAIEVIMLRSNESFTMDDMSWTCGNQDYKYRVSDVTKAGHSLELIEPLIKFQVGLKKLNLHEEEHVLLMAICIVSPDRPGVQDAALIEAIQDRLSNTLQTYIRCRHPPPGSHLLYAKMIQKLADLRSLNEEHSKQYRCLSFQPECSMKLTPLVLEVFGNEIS
#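 VDR–SRC2-3 interaction, FP format. Cmpds 23 nl via pintool, brief spin, 2 h ambient incubation.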
# PLK1 PBD inh = inhibitors of human PLK1 polo-box domain binding. AID 720504. Potency, µM, for inactives: max response, negative = inhibition, most hits filed as inhibitors. Plk1 PBD binding of FITC phosphopeptide, fluorescence polarization. 360,000 tested, 2.8% active. P53350; further: series mostly up to about 57 µM; on the % scale 0 is the no-effect control and ±100 the full control effect; nearly all actives have a fitted effect of over 65% in size
# Mito fusion yeast = mitochondrial division inhibition or fusion activation; S. cerevisiae fusion-defective mutant growth rescue, CellTiterGlo 48 h; Potency, µM (series often up to 46.1 µM), for the others: top-dose growth rescue (activation), hits mostly activators; 320,000 tested, 0.23% active; AID 485298; further: % of control where 0% means no effect; nearly all actives have a fitted effect of over 45% in size
#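 Read-out: ATP-based luminescence (CellTiterGlo, 10 min ambient) reporting growth of fusion-defective ts yeast after 48 hours at 37C on glycerol/ethanol YPEG medium in the presence of compound.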
# PKM2 activator = PKM2 (human) enzyme activation. 260,000 tested, 0.34% active. purified PKM2, Kinase-Glo ATP luminescence, activation; response scale: 0% is enzyme alone, no compound. Potency, µM (doses to about 57.5 µM), inactives show at the top dose activation, hits mostly activators; further: on the % scale 0 is the no-effect control and ±100 the full control effect; nearly all actives have a fitted effect of over 55% in size
#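 Purified hPK-M2 (>95% pure) converted ADP (0.1 mM final) to ATP with 0.5 mM PEP in 50 mM imidazole pH7.2, KCl, MgCl2, Tween 20, BSA; 1 h at room temperature. ATP detected by Kinase-Glo luminescence.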
# * hit, by the source's call; ? = inconclusive; · = no result shown; [ ] = dose if it differs, or a comment. This is a sample that favours compounds with a hit; in the whole collection about 3.4% have one here. The call rests on the fitted dose curve; in most records, active means well fitted curve in the direction sought with a large enough effect; inconclusive means small, poorly fitted or top-dose-only effect, or another doubt; inactive means no such curve, though single readings can be large; an effect the other way counts as inactive or inconclusive. Potency means the concentration at half of the fitted maximal effect.
SMILES,GLS inhibitor,KAT2A inh,VDR inh,PLK1 PBD inh,Mito fusion yeast,PKM2 activator
COc1ccc(/C=C2/C(=O)ON=C2C)cc1Cl,?,1.6%,?,2.12µM*,4.2%,·
COc1ccc(-c2nc(C)c(CCNC(=O)C(=O)Nc3cc(C)cc(C)c3)s2)cc1OC,-6.1%,-0.8%,-3.0%,·,·,·
CCOc1cccc(NC(=O)/C(C#N)=C\c2cccnc2)c1,?,-3.4%,?,18.9µM*,2.8%,9.4%
CCCCC[C@@H]1C=C(C(=O)O)[C@H](c2ccc(CC)cc2)N1S(=O)(=O)c1ccc(C)cc1,6.8%,-14.9%,-6.5%,26.7µM*,·,·
COc1ccc(-c2cnnc(N/N=C/c3ccc(OC)c(OC)c3)n2)cc1,-0.4%,-7.2%,-20.1%,5.5%,-1.8%,4.5%
CCN(CC)CCCCn1c(-c2ccccc2)nc2c(NC3CCCCC3)nc(C)nc21,·,·,·,·,·,-1.0%
CCCC(=O)N1CCCC(c2nc(-c3cccs3)no2)C1 (stereo not given),27.9%,-3.5%,-1.8%,29.9µM*,-0.5%,-11.3%
CS(=O)(=O)N1CCN(c2ccc([N+](=O)[O-])c(NCc3cccnc3)c2)CC1,0.0%,-13.0%,1.4%,-10.0%,-3.9%,10µM*
O=[N+]([O-])c1cccc(S(=O)(=O)NCC2CC3CCC2C3)c1 (stereo not given),88.4%,-19.5%,-14.2%,5.4%,0.3%,·
O=C1C=CC(=O)c2c(O)c(N3CCN(CCO)CC3)c(Cl)c(O)c21,?,·,8.91µM*,11.9µM*,·,·
Cc1csc(NC(=O)c2nc3nccc(C)n3n2)n1,?,-0.4%,-26.6%,3.36µM*,-3.0%,5.1%
O=C(Cn1c(/C=C/c2ccccc2)nc2ccccc21)Nc1ccc(F)cc1,?,66.2%,?,18.9µM*,8.6%,-9.3%
COC(=O)c1c(NC(=O)Cn2nc(C(F)F)cc2C(F)F)sc(C)c1C,-13.3%,-24.1%,-14.6%,15µM*,2.0%,-18.6%
COc1ccccc1NC(=O)CSc1n[nH]c(-c2cccnc2)n1,0.0%,-4.1%,2.3%,1.0%,3.3%,2.5%
COc1cccc(NS(=O)(=O)c2ccc3[nH]cc(C(=O)NC(C)c4ccccc4)c(=O)c3c2)c1 (stereo not given),-0.1%,-15.3%,?,·,·,·
Cc1nc(CSc2ccc(Cl)cc2)cc(N2CCOCC2)n1,7.6%,-2.0%,-3.9%,?,-2.7%,-1.5%
Cc1cc(C)cc(NC(=O)C(NCCN2CCOCC2)c2ccccc2)c1 (stereo not given),2.4%,-7.8%,?,23.8µM*,-3.7%,-2.6%
C=CCN1C(=O)/C(=C2/Sc3ccccc3N2CC)SC1=S,-14.5%,1.0%,-7.0%,-12.0%,0.4%,-0.6%
CC1(c2nnnn2C2CCCCC2)CCC(=O)N1Cc1ccc2c(c1)OCO2 (stereo not given),·,·,·,-1.2%,·,·
COCCn1c(=O)c(C)nc2cnc(N3CCOCC3)nc21,·,-12.9%,2.5%,·,·,·
NC(=O)C1O[C@@H](O)[C@H](O)[C@@H](O)[C@H]1O (stereo not given in full),·,9.3%,4.6%,·,·,·
C=C1c2cccc(O)c2C(O)=C2C(=O)[C@@]3(O)C(O)=C(C(N)=O)C(=O)[C@@H](N(C)C)[C@@H]3[C@@H](O)[C@H]12,?,3.55µM*,?,·,·,·
O=C(O)c1cccc(CSc2nc(-c3ccc(Cl)cc3)cc(C(F)(F)F)n2)c1,3.3%,-25.2%,?,26.7µM*,-0.9%,-6.5%
FC(F)(F)c1ccc(/C=N/n2c(COc3ccccc3)n[nH]c2=S)cc1,5.8%,-12.3%,-12.6%,26.7µM*,-23.3%,·
CCCOC(=O)c1cc(-c2ccc(/C=C3/C(=O)N(C)C(=O)C(C#N)=C3C)o2)ccc1Cl,24.8%,·,50.1µM*,18.9µM*,·,·
SMILES,GLS inhibitor,KAT2A inh,VDR inh,PLK1 PBD inh,Mito fusion yeast,PKM2 activator
NS(=O)(=O)c1ccc(NC(=S)N2CCN(S(=O)(=O)c3ccc(F)cc3)CC2)cc1,·,0.1%,·,·,-0.1%,-6.5%
CN(CC(=O)Nc1cccc(F)c1)C(=O)CCSc1ccc(F)cc1,-7.2%,2.9%,-15.4%,-11.3%,13.7%,·
O=C(NCc1ccco1)C(c1ccco1)N(CCc1ccccc1)C(=O)Cn1nnc2ccccc21 (stereo not given),-15.0%,-0.6%,2.1%,3.77µM*,5.8%,4.0%
COc1ccccc1-c1ccc2ncnc(Nc3ccccc3)c2c1,·,-8.9%,-23.6%,·,·,·
CN(C)CC(=O)Nc1ccc2c(c1)[C@H]1C[C@H](CC(=O)NCc3ccc4c(c3)OCO4)O[C@H](CO)[C@H]1O2,0.0%,·,·,-11.6%,·,·
CCn1cc(/C=C(/C#N)S(=O)(=O)c2ccccc2)cn1,0.7%,-11.4%,-0.9%,-1.0%,-3.3%,-13.7%
O=S(=O)(O)c1ccc2c(c1)-c1nc-2nc2[nH]c(nc3nc(nc4[nH]c(n1)c1ccc(S(=O)(=O)O)cc41)-c1ccc(S(=O)(=O)O)cc1-3)c1ccc(S(=O)(=O)O)cc21,·,0.631µM*,25.1µM*,·,·,·
CS(=O)(=O)c1ccc(-n2nnc3ccccc32)c([N+](=O)[O-])c1,-6.0%,-2.3%,-1.3%,-7.1%,0.4%,-8.4%
O=C(O)c1ccccc1N/N=C/c1cc(Br)cc(Br)c1O,?,-27.3%,?,21.2µM*,3.8%,-4.1%
Cc1cc(C)cc(NC(=O)C(OC(=O)c2sccc2C)c2ccccc2)c1 (stereo not given),50.8%,35.4%,-20.4%,-5.7%,-4.4%,0.9%
N#CC1=C(c2ccccc2)/C(=C/c2ccccc2)OC1=O,33.0%,-6.2%,?,1.06µM*,-6.4%,15.6%
O=c1c(-c2ccccc2)nc2cnc(N3CCNCC3)nc2n1-c1ccccc1,·,-21.3%,?,·,·,·
CCCCN1C2CCCC1CC(NC(=O)c1cccc(OC)c1)C2 (stereo not given),-1.7%,-2.7%,-1.9%,-11.7%,1.6%,-3.5%
Cc1c(C(=O)OCC2CCCO2)[nH]c2c1C(=O)CC(c1ccco1)C2 (stereo not given),-2.5%,?,-10.9%,?,4.9%,20µM*
CN1C(=O)NC(c2ccc(O)cc2)C2=C1CN(c1ccc(O)cc1)C2=O (stereo not given),-1.0%,-4.4%,-4.2%,0.3%,1.5%,1.1%
O=C(Nc1cccc(O)c1)c1ccccc1,24.5%,-6.1%,12.1%,-5.5%,-0.8%,-7.0%
N#Cc1cc([N+](=O)[O-])c(-n2nnc3ccccc32)c([N+](=O)[O-])c1,100.4%,-7.4%,?,10.6µM*,3.5%,0.7%
CCOC(=O)N=S(N)(=O)c1ccc(Cl)cc1 (stereo not given),?,1.1%,-4.5%,10.6µM*,-2.9%,-0.5%
Cc1nnc(NC(=O)C2CCCO2)s1 (stereo not given),-5.1%,-12.3%,5.4%,?,-0.9%,1.9%
COc1ccc(C(=O)/C(Br)=C/C(=O)O)cc1,4.7%,3.4%,-4.5%,·,·,·
